# Experimental data taken from the supplement of paper PMC6555819.
# Tests used:
# Experiment in all cases: PBM binding z-score (relative to random genomic background probes); higher = stronger binding; sequences stand for … in GC…GCGATTGACAGCGTAGAATGAAGG
# [1] = system: PPARg:RXRa DBDmut IVT, anti-RXR (DBD mutation: RXRa K156A/R161A, NR concentration 270 nM, RXRa partner concentration 90 nM)
# Procedure, shortened: (§1)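 Ligand-free nuclear receptor dimers were applied to custom Agilent 4×180K protein-binding microarrays whose double-stranded probes carried direct-repeat seeds, single-nucleotide variants, half-site ablations and random human genomic background sequences in 34-nt variable regions. Incubation lasted 1 h. Binding z-scores were computed against the random background probes from regression-normalized fluorescence.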
# [2] = system: PPARg:RXRa IVT, anti-PPARg (NR concentration 270 nM, RXRa partner concentration 90 nM)
# Procedure, shortened: as §1
# [3] = system: PPARg DBDmut:RXRa IVT, anti-PPARg (DBD mutation: PPARg1 K132A/R137A, NR concentration 270 nM, RXRa partner concentration 90 nM)
# Procedure, shortened: as §1
# [4] = system: PPARg DBDmut IVT, anti-PPARg (DBD mutation: PPARg1 K132A/R137A, NR concentration 270 nM)
# Procedure, shortened: as §1
# [5] = system: PPARg homodimer (NR concentration 180 nM)
# Procedure, shortened: as §1
# [6] = system: PXR:RXRa (NR concentration 270 nM, RXRa partner concentration 90 nM)
# Procedure, shortened: as §1
# [7] = system: PXR homodimer (NR concentration 270 nM)
# Procedure, shortened: as §1
# [8] = system: RARa:RXR (NR concentration 270 nM, RXRa partner concentration 90 nM)
# Procedure, shortened: as §1
# [9] = system: RARa homodimer (NR concentration 270 nM)
# Procedure, shortened: as §1
# [10] = system: RARb:RXRa (NR concentration 270 nM, RXRa partner concentration 90 nM)
# Procedure, shortened: as §1
Sequence,PBM binding z-score [1],PBM binding z-score [2],PBM binding z-score [3],PBM binding z-score [4],PBM binding z-score [5],PBM binding z-score [6],PBM binding z-score [7],PBM binding z-score [8],PBM binding z-score [9],PBM binding z-score [10]
CCTATTAGTTGACCATAAGGGTAACCGAAGCTCG,0.609,0.727,0.109,1.15,1.86,0.536,1.04,0.834,2.48,1.06
CCTTTCGGGTCAAGGTTATAGCACGGGTGGTACG,1.96,3.48,0.691,0.648,2.93,3.67,0.171,4.51,0.494,4.3
ACTAGCAGGCCAAGTGTGGGTCACTCAAACAAAG,2.05,2.79,-0.334,-0.527,0.309,0.546,-0.107,1.35,-1.55,1.79
CCTAGCAGGGCAATCTGGGTCACTCAAGGCTTGA,4.48,5.72,-0.465,-0.641,0.648,1.65,-0.451,1.89,-0.799,2.06
TCTTGTAGATCGACAGGAGGTTAAGAAAGATCGA,0.885,0.145,0.496,0.679,-0.189,0.501,-0.189,0.459,-0.333,0.401
TCTGCTAGGTCAGTTGGTCATCTAACGAGCTGCC,2.75,3.27,0.685,0.261,0.396,0.316,-0.767,0.721,-0.587,3.47
ATCTCTAGGTAAGACTCAGTGCAGTGAAGAACGC,1.64,0.686,0.237,0.958,0.398,0.339,0.592,0.223,0.328,-0.152
AGAATGAGGTTAAGATCAGGCAAACAGAATACAT,2.85,2.81,0.992,0.64,0.518,1.33,-0.00329,2.09,0.263,1.92
TCATATAGGTAATACATGTGAAAGTCGGCATCTA,3.84,2.56,1.65,1.42,0.451,0.682,0.0389,1.03,0.882,0.439
ATCGACAGGTCGACGAGGTGAGTATACACCGTTT,-0.262,0.929,0.221,0.384,0.58,0.461,-0.437,1.54,0.5,1.53
CCTATCAGTTGACCATAAGGGCAACCGAAGCTCG,-0.0435,0.067,-0.241,0.0861,1.5,0.754,0.186,1.14,0.698,1.6
CCTATCAGGCCAATCTGGGTCACTCAAGGCTTGA,4.25,5.29,0.637,-0.095,1.45,1.27,-0.29,2.62,0.00198,1.75
ATACCAAGGTGATCGTGAGGTCGTTGCTACTAAC,0.566,1.52,0.602,0.38,0.741,3.18,1.05,1.91,0.0838,1.5
ATCGAAAGGTCGATGGTGAGTATACCCACCCGAA,-0.671,0.8,0.684,0.102,1.04,1.51,-0.361,2.18,0.322,3.03
CAGCCTAGGTCAGTGCCAGTATAGGAGGAACGTT,1.7,1.05,-1.18,-1.02,0.587,-0.0213,-0.197,0.516,-0.0242,3.17
CGTCCAAGGTCAGCAGGTCAGTGACAGCGACGTG,3.56,3.56,-0.271,-0.196,4.58,3.79,0.701,5.22,2.42,5.27
CCAGACAGGTGAGAAGGTAACTTAGCCTCGATTA,0.936,0.458,0.104,-0.619,1.19,-0.169,0.402,0.0746,0.973,0.689
GCTCGGAGGACAAGGTCAGAGGTTTGTCCGTAGA,-0.0469,1.09,-1.25,-0.886,0.801,1.78,-0.0547,2.19,-0.638,3.47
TCATATAGGTAAAGGTGTAAGTCGAACGATATGA,3.51,3.04,1.38,0.989,0.612,0.127,-0.297,0.259,0.411,0.413
CAAACTAGGTCAAGGTCAAAGGCGGTTTGTGCCA,8.62,8.69,1.56,1.08,4.11,4.86,2.19,5.36,1.25,5.02
TCGAGTAGGTTAGTCGGGGCAGTCAGCCAACATA,2.19,1.95,-0.923,-0.0532,-0.451,-0.323,-0.507,0.0728,-0.469,0.59
CAAACTAGGTCACGAAAGGTCAAACTCGAATGAC,8.89,8.97,2.74,2.02,5.15,7.23,4.8,7.97,4.28,5.84
TCATATAGGTAATACAGGTGAACGTCGGCATCTA,4.33,3.64,1.21,1.68,1.2,0.756,0.663,1.55,2.19,0.705
TCTCGGAGGACACGAAGGGTCAGAGCTCGACATC,1.38,0.541,-0.0647,-1.25,0.446,1.66,-0.67,2.31,-0.314,3.14
GCTTACGGGTCGAAGGTTATAGCATGAATAGAAT,0.529,2.66,0.973,0.687,1.39,2.65,-0.142,3.79,-0.0107,1.49

Sequence,PBM binding z-score [1],PBM binding z-score [2],PBM binding z-score [3],PBM binding z-score [4],PBM binding z-score [5],PBM binding z-score [6],PBM binding z-score [7],PBM binding z-score [8],PBM binding z-score [9],PBM binding z-score [10]
TCTAGGAGGCCAGAGGGTCACTCAAGAGGTACGG,1.84,1.03,-0.0331,-0.364,0.662,1.42,-0.35,2.08,-0.215,2.58
GTACCAAGGTGGATAGGTCGTTGATGAGTAGGCG,-0.637,-0.0801,-1.52,-1.37,0.672,-0.207,0.137,-0.144,0.114,0.368
GCTGCTAGGTCAACCGATGGTCAGCTAAAGCTCG,4.93,4.21,-0.16,-0.394,1.63,1.43,-0.956,2.99,-0.609,4.22
CCTAGTTGGTCTGGAGGTCACACACCGGATATGA,0.138,2.42,-0.0171,0.512,3.95,4.72,1.81,5.16,2.41,3.59
TAGCCTAGGTCATGGGCCAGTCTACCACGCGAAC,1.64,3.21,0.44,0.137,1.7,1.48,-0.884,2.52,-0.257,3.74
GCTGCTACGTCAACTGATGGTCAGCTAAAGCTCG,-0.232,-0.749,-0.632,-1.06,-1.02,-0.736,-1.23,-0.62,-1.34,-0.291
CCTATTAGTTGACAATAAGGGCAACCGAAGCTCG,0.466,0.343,0.307,0.312,0.811,0.771,0.868,1.07,1.45,1.21
GCAGACAGGTGAAACCCAGGTAACTCAGGGTGGC,0.362,0.476,-0.384,-0.363,-0.871,-0.19,-0.863,0.261,-1.14,0.645
CCTCGGAGGACAACAGGAGGTCCGAGCTGCCAGA,-0.427,-0.95,-1.85,-2.01,-0.576,-0.914,-0.768,-0.793,-0.318,1.1
ATCGAAAGGCCGAGGTGAGTATAGAGAAAGGGAA,-0.777,0.581,-0.257,0.0911,0.14,-0.348,0.0633,0.0364,-0.273,1.53
CCTATTAGTTGACCATAAGGGCATCCGAAGCTCG,0.225,0.238,0.764,0.611,0.73,0.903,1,0.903,1.97,1.37
TCTAGTTGATCAAAGGTCACACACTCGAAATGCG,2.34,4.45,1.08,1.36,4.93,5.73,2.14,6.33,3.64,4.85
TATACAGGGTCAAAAGCCAGAGTACGAATGTCGA,1.58,3.89,1.82,1.55,1.9,3.49,0.526,4.49,0.877,3.73
AGAACGAGGGAACGCTGAGTTGATAGCAGAGTAG,0.157,0.0104,-0.0244,-0.171,-0.732,-0.323,-0.229,-0.613,0.201,-0.517
TATACAGGGTCAAAGGCCAGGGTACGAATGTCGA,2.06,4.98,2.34,1.6,2.3,4.41,0.905,6.05,1.67,4.48
ACTAGCAGGCCAAGTTTGCGTCACTCAAACAAAG,0.769,0.225,0.102,-0.27,-0.265,-0.294,-0.479,-0.264,-0.243,0.486
CGAACGTGGGCATGAGTTGATAGCAAATGCCGAT,-0.469,-0.859,-1.14,-1.08,-1.28,-0.855,-0.719,-1.12,-0.791,-0.401
CGCACGAGGGCATGAGTTGATAGCAAATGCCGAT,1.88,1.02,-0.109,-0.507,0.288,0.438,-0.109,0.296,-0.714,2.09
TCTCGGAGGACACGAAAGGTCAGATCTCGACATC,2.03,1.5,-0.0755,-0.793,2.23,3.88,0.563,3.78,0.369,4.15
TGAATGAGGTTATAAAATCAGGGAACGTTGCAAA,0.257,1.47,1.21,0.504,0.289,0.62,-0.104,0.96,-0.0179,0.918
GCTCGCAGGACAAGGTCAGAGCTTTGTCCGTAGA,-0.189,0.355,-1.69,-1.23,-0.0307,1.35,-0.47,1.6,-1.24,3.05
TCTTGTAGATCAATAGAGGTTAAGAACGTGCGCT,1.69,1.17,0.658,1.03,0.496,1.51,0.111,1.83,0.544,0.956
CCTACTGGGCCATCAGGTCAATGATATCAACGTT,4.61,5.43,0.416,0.266,1.14,1.16,0.0872,1.6,-0.0644,2.19
CGAACTAGGTCAAGGACAGTGGATCTCCGCACGC,8.19,7.79,1.43,0.272,0.876,0.906,-0.161,1.62,0.0729,3.84
